Most compounds without a hit are left out; they make up all but 31% or so of the library.
CYP2C9 inh: blockers of cytochrome P450 2C9 activity – biochemical, luminescence, ADME assay, primary screen. P11712. CYP2C9 Supersomes, luciferin-H conversion. inhibition, % at 5 µM. 96,000 compounds, 20% hits;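 active = blocking of liver enzyme CYP2C9 beyond about 50% at 5 µM, limit read from the data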
Target sequence (P11712 whole entry, looked up): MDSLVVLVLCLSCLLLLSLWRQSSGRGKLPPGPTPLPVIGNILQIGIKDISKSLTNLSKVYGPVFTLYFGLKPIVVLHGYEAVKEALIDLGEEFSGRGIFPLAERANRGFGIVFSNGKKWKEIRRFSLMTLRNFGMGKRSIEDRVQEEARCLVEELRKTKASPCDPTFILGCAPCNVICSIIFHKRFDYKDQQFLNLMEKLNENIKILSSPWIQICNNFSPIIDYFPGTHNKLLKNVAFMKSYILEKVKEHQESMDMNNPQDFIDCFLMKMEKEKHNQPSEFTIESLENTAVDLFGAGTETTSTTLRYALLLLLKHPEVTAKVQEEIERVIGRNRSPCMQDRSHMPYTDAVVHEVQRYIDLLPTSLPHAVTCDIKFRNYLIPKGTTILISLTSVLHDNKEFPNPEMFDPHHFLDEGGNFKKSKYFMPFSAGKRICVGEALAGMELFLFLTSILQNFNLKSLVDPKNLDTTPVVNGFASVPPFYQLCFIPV
PLAP act: PLAP enzyme activators, biochemical, luminescence, HTS; purified PLAP enzyme, luminescent substrate read-out; active compounds read high; 96,000 compounds, 1.2% hits; Alkaline phosphatase, placental type (Homo sapiens), P05187; activation fold at 20 µM; in the data active = activation fold above about 2
CYP2C9 activ: human CYP2C9 activators, primary screen, biochemical, luminescence; activation factor at 5 µM; Cytochrome P450 2C9 (Homo sapiens), P11712; AID 1024, 2008; 96,000 compounds, 1.4% hits; recombinant CYP2C9, luciferin-H conversion; active compounds read high; factor 1 = untreated enzyme, 0 = blocked;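 active = activation factor of 2 or more for CYP2C9 at a 5 µM dose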;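 also: 0 = sulfaphenazole-blocked wells and 1 = vehicle-only wells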
CYP2C19 act: human CYP2C19 activators, primary screen, biochemical, luminescence; AID 1025, 2008; Cytochrome P450 2C19 (Homo sapiens), P33261; 96,000 tested, under 10 active; recombinant CYP2C19, luciferin-H EGE luminescence; active compounds read high; 0 = fully inhibited enzyme, 1 = untreated enzyme; activation factor at 5 µM;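 active = activation factor of at least 2 at 5 µM in the primary screen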;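 also: 0 = wells with 2.5 mM tranylcypromine and 1 = vehicle-only wells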
CYP2C19 inhib: blockers of cytochrome P450 2C19 activity – biochemical, luminescence, ADME assay, primary screen; CYP2C19 Supersomes, luciferin-H EGE luminescence, 30 min; 96,000 compounds, 21% hits; inhibition, % at 5 µM; AID 778, 2007;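 active = CYP2C19 inhibition above a set limit at 5 µM in the primary screen, cut at about 50% in these data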;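 also: plate controls were negative control wells for no effect and 2.5 mM tranylcypromine positive control for full effect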
An asterisk follows results filed as active.

SMILES	CYP2C9 inh	PLAP act	CYP2C9 activ	CYP2C19 act	CYP2C19 inhib
O=C1C=C(NCc2ccc(Cl)cc2Cl)C2(CCCCC2)O1	13	1.1	0.9	0.5	49
CCc1nc(SCC(=O)NCc2ccco2)c2c3c(sc2n1)CCCC3	86*	1	0.1	0.4	63*
COc1ccc(CN(C(=O)c2snc(C(N)=O)c2N)C(C(=O)NC(C)(C)C)c2ccco2)cc1 (centres undefined)	25	1.3	0.7	0.6	36
CCOC(=O)C1C2C=CC3(CN(Cc4cccs4)C(=O)C13)O2 (centres undefined)	-24	0.8	1.2	0.8	15
Cc1ccc(OCc2nc(-c3ccccn3)no2)cc1	32	0.9	0.7	0.6	41
Cc1ccc(S(=O)(=O)NC(CN2CCOCC2)=NCCNS(=O)(=O)c2ccccc2)cc1	52*	1.6	0.5	0.7	29
c1cncc(-c2nc(Oc3ccc(-c4nnco4)cc3)c3c4c(sc3n2)CCCC4)c1	98*	1.5	0	0.1	93*
CC(=O)OCCn1c(=O)c2cc3c(=O)n(CCOC(C)=O)c(=O)c3cc2c1=O	0	0.8	1	1.1	-7
Cc1oc(-c2ccccc2)nc1C(=O)OCC(=O)NC(=O)NCC(C)C	51*	1.4	0.5	0.8	25
Cc1ccc(Cn2ccc(NC(=O)c3cc(-c4ccc(Cl)cc4)on3)n2)cc1	22	0.9	0.8	1	5
CCSC1=C(C#N)C2(CCCCC2)C(C#N)=C(N)N1	84*	0.9	0.2	0.4	59*
O=C(Nc1cccc(NC(=O)c2ccccc2[N+](=O)[O-])n1)c1ccccc1[N+](=O)[O-]	43	0.9	0.6	0.7	30
CC(C)NC(=O)Cn1nnc(-c2ccc(Cl)cc2)n1	3	1	1	0.8	25
O=C(CN1CCN(c2ccccc2)CC1)Nc1ccc(OCc2ccccc2)cc1	29	0.9	0.7	0.9	7
NC(=O)N1OCC2COc3ccc4ccccc4c3C21 (centres undefined)	-108	1	2.1*	1	5
CCCN=Cc1c(CCC)[nH]n(-c2nc3ccccc3s2)c1=O	19	0.9	0.8	0.9	13
Cc1ccc(S(=O)(=O)Cc2ccc(C(=O)N3CCCC3)o2)cc1	19	0.9	0.8	0.4	58*
COC(=O)C1=CN(C)C=C(C(=O)OC)C1c1ccc(O)c(OC)c1	-4	1.2	1	1.1	-7
O=C1CCc2cc(S(=O)(=O)N3CCCC3C(=O)N3CCN(c4ccccc4F)CC3)ccc2N1 (centres undefined)	46	1	0.5	0.8	22
CC1CCN(C2(O)C(=O)Nc3ccc([N+](=O)[O-])cc32)CC1 (centres undefined)	66*	0.8	0.3	0.6	42
COc1ccc(C)cc1NC(=O)CN1CCN(S(=O)(=O)c2ccc(Cl)cc2)CC1	65*	0.9	0.4	0.3	66*
CS(=O)(=O)N(Cc1ccc(Cl)cc1)c1ccc(C(=O)Nc2cccnc2)cc1	84*	1.4	0.2	0	95*
Cc1cc(C)c(S(=O)(=O)Nc2cccc3nsnc23)c(C)c1	83*	1.1	0.2	0.5	49
CC(=O)Nc1ccc(/C(C)=N/NS(=O)(=O)c2ccc(C)cc2)cc1	71*	1	0.3	0.8	24
CCC1CCCCN1CCCNC(=O)c1cn(CC(C)C)c(=O)c2cc(OC)c(OC)cc12 (centres undefined)	-1	2*	1	1.1	-14
O=C(NCCc1ccccc1)C(=O)NCC1CCCO1 (centres undefined)	6	1	0.9	0.9	12
CCCOc1ccc(C(=O)N2CCCC2)cc1OC	-14	1.2	1.1	0.8	23
O=C1NC(=O)C2(COC3(CCCC3)OC2)S1	-1	0.9	1	1	-2
Cc1cc(C(=O)CSc2nncs2)c(C)n1-c1ccc2c(c1)OCO2	53*	1	0.5	0.1	86*

High-throughput results deposited in PubChem by Sanford-Burnham Center for Chemical Genomics.
